# Screen size: about 38,000 compounds; about 1,200 (3.2%) showed an effect of 50% or more. The median lay at about -58%. The list comes from a sample in which strong results are over-represented; it also holds similar structures and randomly drawn compounds.
# Test system: Plasmodium falciparum
# Test: Calibr Malaria Delayed Death Assay SOP
# Format: functional, organism-based
# Design: scale not given: in the data most compounds retested in dose-response had high values
# Details: concentration 4.99e-06 (unit not given; other assays of the set use mol/L)
row,SMILES,Percent Effect [%]
1,Cc1nn(C)c(C)c1CCC(=O)OCC(=O)N1CCc2sccc2C1,-33.28
2,O=C1c2ccccc2C(=O)N1CC(O)Cn1nc(-c2cccs2)oc1=O (stereo not drawn),1.705
3,Cc1cccc(C2(C(=O)NCC3CN(C)CCO3)CC2)c1 (stereo not drawn),-0.8202
4,CN(Cc1cccs1)Cc1nnsc1Cl,-133.9
5,N#Cc1nc(COc2ccc3c(c2)OCO3)oc1NC1CC1,-68.74
6,CNC(=O)CCN(C)CC1(c2ccc(Br)cc2)CC1,86.7
7,Cc1noc(C)c1C(=O)N1CCC2(CC(N(C)c3ccncn3)C2)C1 (stereo not drawn),-76.24
8,CC(=O)c1c(O)n(C)c2ccc(F)cc12,-135.9
9,Cc1ccc([C@]2(O)CC[C@H]3CN(Cc4ccc(Cl)cc4Cl)C[C@H]32)nc1,64.98
10,COC(=O)CNCC1(O)CCCN(Cc2cccc(F)c2F)C1=O (stereo not drawn),-57.14
11,COc1ccc(C[C@H]2CN(Cc3ccoc3)CC[C@H]2OC)cc1.O=C(O)C(F)(F)F,74.09
12,CC(C)(C)c1nc(CNC2CCCN(c3cccnn3)C2)no1 (stereo not drawn),82.54
13,COCCN(Cc1nc2c(cnn2C)c(=O)[nH]1)C(C)c1ccccc1 (stereo not drawn),-89.75
14,CCC(NC(=O)C1CCN(C(C)C)CC1)c1cn2cccnc2n1 (stereo not drawn),-73.6
15,CC(C)CC(NCc1cccs1)c1ccccn1 (stereo not drawn),-24.93
16,Cc1c(C)n(CC(O)CN2CCC(O)CC2)c2c(Cl)cccc12 (stereo not drawn),43.5
17,CCn1ncc2c1C(COC)CN(Cc1cnn(C)c1)C2 (stereo not drawn),-1.77
18,O=C(O)C(F)(F)F.O=C(O)C(F)(F)F.O=C(O)C(F)(F)F.c1cc(CN2CCCC23CCCN(Cc2ccoc2)C3)ccn1 (stereo not drawn),-115.9
19,CCOCC(=O)N1CCC(C2CCN(Cc3ccc(Cl)cc3)C2)CC1 (stereo not drawn),-3.864
20,CC(=O)NC(CC(=O)Nc1nc(C)c(C)s1)c1ccccc1 (stereo not drawn),-83.12
21,Cc1cc(C)cc(CN2C[C@@H]3OCCN(CC(=O)N(C)C)[C@@H]3C2)c1.O=C(O)C(F)(F)F,-102.5
22,CCOC(=O)[C@H]1[C@@H](O)C(=O)N(C)C12CCN(C(=O)CC(C)(C)C)CC2,-173.1
23,Cc1nc(NC(=O)C(C)n2ncc(Br)c2C)sc1C (stereo not drawn),-53.19

row,SMILES,Percent Effect [%]
1,CCn1cc(CN2CCC(c3[nH]ncc3S(C)(=O)=O)C2)cn1 (stereo not drawn),-50.8
2,Cc1ccc(S(=O)(=O)Nc2ccc(C)c(C(=O)O)c2)s1,-129.6
3,CC(O)CN1CCC(CNCc2ccc(S(C)(=O)=O)cc2)CC1 (stereo not drawn),-36.2
4,CC(=O)N1CCC2(CCN(Cc3cccc(F)c3)CC2)CC1.O=C(O)C(F)(F)F,-62.85
5,CN1C(=O)C(c2cccnc2)CC12CCN(Cc1nccs1)CC2 (stereo not drawn),-72.15
6,O=C(O)C(F)(F)F.O=C(O)C(F)(F)F.O=C(O)c1c(-c2cncnc2)ncc2c1CCN(Cc1ccco1)C2,-132.8
7,COc1cccc(CN2CC[C@H]3[C@@H](C2)[C@H](c2ccsc2)CN3C(C)=O)c1,52.59
8,CCn1cc(-c2cc(C(F)(F)F)nc(NC3CCCC3)n2)c(C)n1,-77.03
9,N[C@H]1CN(C(=O)c2ccc(Cl)cc2O)C[C@@H]1C1CC1,32.78
10,CC(C)(CN1CCC2(CCOCC2)CC1)N1CCOCC1,-173.8
11,CC1CN(CC2CCCCC2)CCN1c1ccc2nncn2n1 (stereo not drawn),13.91
12,CC(C)C(=O)N1CCc2c(CN(C)Cc3ccco3)cncc2C1.Cl.Cl,-39.92
13,CN1CCN(Cc2ccc(F)cc2)Cc2cccnc21,-11.04
14,O=S(=O)(c1ccccc1)N1CCC[C@]2(C[C@@H](OCC3CC3)CO2)C1,-64.42
15,CC(C)N1C[C@@H](CO)[C@H](c2ccccc2)S1(=O)=O,-2.146
16,CCCc1noc(CN2CCC(C(=O)Nc3cnn(CC)c3)CC2)n1,-105
17,Cl.Cl.OC(CN1CCN(Cc2cc(F)ccc2F)CC1)C1CC1 (stereo not drawn),0.4009
18,COc1cccc(OC2CN(C(=O)c3c(C)noc3C)C2)c1,-22.85
19,O=C(O)C(F)(F)F.O=S(=O)(c1cccs1)N1Cc2nc(CN3CCCCC3)oc2C1,-52.21
20,CC(C)c1nc(N2CCC(N3CCCCCC3)CC2)c2cnn(C)c2n1,50.67
21,OC(CNC1CCOCC1)c1ccc(Cl)c(F)c1 (stereo not drawn),49.48
22,CC(C)c1ncc2c(n1)CN(CCCc1nc3ccccc3o1)CC2,69.07
23,c1cnn(CC2CN(Cc3nc(-c4ccoc4)no3)CCO2)c1 (stereo not drawn),-25.36

row,SMILES,Percent Effect [%]
1,NCCn1cc(C(=O)N2CCCCCC2c2cccc(F)c2)nn1 (stereo not drawn),-109.1
2,CC(C)c1cc(NC(=O)c2ccc([S+]([O-])C(C)C)cc2)[nH]n1 (stereo not drawn),-180.3
3,CCc1nc(CN(C)CC(=O)OC(C)(C)C)cs1,-47.19
4,CC(=O)Nc1ccc(SCCCC(=O)NCC2CCCO2)nn1 (stereo not drawn),-99.67
5,Cc1nn(C)c(C)c1C1COCCN1c1ncncc1Br (stereo not drawn),-86.62
6,c1cnnc(N2CCCC2CNc2ncnc3ccsc23)c1 (stereo not drawn),-78.5
7,COc1cccc(OCC2CCCN(Cc3ccncc3)C2)c1 (stereo not drawn),-55.12
8,COc1ccccc1C1(CNc2nnc(C)c(C)c2C#N)CCOCC1,0.02654
9,COc1c(CNC2(c3noc(C)n3)CCC2)c(C)nn1C.Cl,-62.55
10,Cc1ccnc(N2CCC(OCCN3CCCCC3)C2)n1 (stereo not drawn),-84.22
11,O=C(NC(CN1CCCC1)c1ccccc1)c1c(O)cc(F)cc1F (stereo not drawn),-93.48
12,Fc1cnc(N2CCCC3(CCN(Cc4cccs4)C3)C2)nc1.O=C(O)C(F)(F)F.O=C(O)C(F)(F)F (stereo not drawn),67.75
13,Cc1nc(CN2CCC3(CCCN(Cc4ccncc4)C3)C2=O)cs1.O=C(O)C(F)(F)F.O=C(O)C(F)(F)F.O=C(O)C(F)(F)F (stereo not drawn),-86.96
14,Cc1nc(C)n(C2CCCN(C(=O)CCc3ccccn3)C2)n1 (stereo not drawn),-132.7
15,CCc1cnc(N)nc1N[C@@H](C)c1ncccc1C,2.334
16,CC[C@H]1CN2CC[C@H]1C[C@@H]2CNC(=O)Nc1cc(OC)cc(OC)c1,63.7
17,Cc1ccc(C)c(OCCN(C)C(=O)CCc2cn[nH]c2)c1,-90.4
18,COCCC1(CNC(=O)Nc2ccnc(C)c2)CCCC1,72.21
19,CN(CCO)CC1COCCN1C(=O)C1CCCCC1.O=CO (stereo not drawn),-110.9
20,Cc1cccc(C)c1OC1CN(C(=O)C2CC(=O)N(C(C)(C)C)C2)C1 (stereo not drawn),-9.651
21,FC(F)(F)c1ccc(-c2cc(NC3CCNCC3)nc3[nH]ccc23)nc1,-115.3
22,Cc1ccccc1CC1(C(=O)O)CCCN(c2ncnc3[nH]ccc23)C1 (stereo not drawn),-4.529

# Reference: ChEMBL document CHEMBL3988442, “University of Dundee, Small-Polar-MMV Screening Library” (2021)
